Experimental data reported in the supplement of paper PMC3334620.
In all, about 33,000 sequences were measured (“E-score (-0.5 to 0.5)”: median about -0.015, highest 2% from about 0.3 on). What follows is part of a selection rich in the highest values, with near analogues and random picks from the rest.

target: T1, Abf1 (UniProt P14164); assay: PBM E-score (8-mer binding enrichment) (E-score (-0.5 to 0.5)); higher = stronger / more preferred TF binding; details: protein concentration: 200 nM; construct: GST-full length
T1 sequence: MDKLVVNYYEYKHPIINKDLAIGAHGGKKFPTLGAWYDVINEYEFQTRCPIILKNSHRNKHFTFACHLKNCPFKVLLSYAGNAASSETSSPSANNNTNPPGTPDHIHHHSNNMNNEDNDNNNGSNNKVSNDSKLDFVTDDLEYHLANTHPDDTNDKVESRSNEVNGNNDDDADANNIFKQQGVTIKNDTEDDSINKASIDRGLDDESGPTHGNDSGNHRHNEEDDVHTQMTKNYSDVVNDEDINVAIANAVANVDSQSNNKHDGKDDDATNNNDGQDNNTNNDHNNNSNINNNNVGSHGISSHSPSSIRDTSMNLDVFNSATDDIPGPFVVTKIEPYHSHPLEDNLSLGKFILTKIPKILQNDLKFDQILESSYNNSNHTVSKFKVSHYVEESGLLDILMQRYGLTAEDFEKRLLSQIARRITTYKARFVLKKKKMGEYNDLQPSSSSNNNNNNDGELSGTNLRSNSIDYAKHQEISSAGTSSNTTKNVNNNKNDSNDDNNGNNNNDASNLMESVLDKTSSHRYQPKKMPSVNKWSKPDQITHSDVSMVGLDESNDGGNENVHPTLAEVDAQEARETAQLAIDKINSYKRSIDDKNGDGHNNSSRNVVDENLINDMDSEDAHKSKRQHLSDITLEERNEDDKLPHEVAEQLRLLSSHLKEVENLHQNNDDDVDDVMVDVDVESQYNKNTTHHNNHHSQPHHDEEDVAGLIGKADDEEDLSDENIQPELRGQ
Outline: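 PURExpress in vitro transcription/translation supplied GST-tagged yeast transcription factors, either full-length or DNA-binding domain. Applied at about 100-200 nM to universal all-10-mer Agilent arrays double-stranded by primer extension, the bound protein was detected with fluorescent anti-GST. E-scores, modified Wilcoxon-Mann-Whitney statistics, were given by the Universal PBM Analysis Suite to ungapped eight-base words pooled with their reverse complements after masliner normalisation.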

| Sequence | PBM E-score |
| --- | --- |
| CAGTCGAC | 0.137 |
| AACGATCT | 0.303 |
| GATATATA | 0.289 |
| GTGGACAA | 0.133 |
| ACAGGGGG | -0.357 |
| CCCTTAGG | -0.0737 |
| CTATACGA | 0.327 |
| CATACTGA | -0.108 |
| ATGATGCC | 0.0807 |
| CGAGGGAC | -0.189 |
| CGAAAGGA | 0.191 |
| TCCGAAGA | -0.0522 |
| ACATCACG | 0.231 |
| GGTACAGA | 0.00644 |
| CAGACCAA | -0.132 |
| CATACGAC | 0.333 |
| AATGTCAT | 0.306 |
| ACTCATCC | 0.227 |
| CTATGTCA | 0.31 |
| ATGACAGG | -0.0297 |
| CGTGATGA | 0.31 |
| ACCCGTAG | -0.248 |
| CGGTGAAA | 0.186 |
| CTGACTAA | 0.0088 |
| AAAGTGAC | 0.343 |

| Sequence | PBM E-score |
| --- | --- |
| ATAATCAT | 0.326 |
| AATGTCAA | -0.00569 |
| GAAGCTGA | -0.0959 |
| ACAACGCC | 0.13 |
| GACAATCC | 0.0976 |
| ACGTAAAA | 0.317 |
| ACCGCTGC | -0.252 |
| AGTGGCGA | 0.0606 |
| CGTGTGGC | 0.0664 |
| AAGCTCTC | -0.125 |
| CAATATCA | 0.283 |
| ATACGAAG | 0.328 |
| AGCGTGAC | 0.186 |
| GGTAATAC | 0.099 |
| AACGCAAC | 0.0366 |
| TCTACGAA | 0.301 |
| ATCACGCG | 0.373 |
| ACATCGTG | 0.185 |
| AATGATTA | 0.273 |
| ATAAGTGC | 0.0214 |
| CAACGTTC | -0.145 |
| AAATACGA | 0.333 |
| GCAGAACA | -0.122 |
| TGCGACAA | 0.0936 |
| CTTCGACC | -0.0331 |

| Sequence | PBM E-score |
| --- | --- |
| AAAGGGAA | -0.0729 |
| CATTATCA | 0.329 |
| CAACGATA | 0.25 |
| CCGTACCC | 0.267 |
| ACTATGGA | -0.013 |
| CTATCATC | 0.151 |
| ACGCACGA | 0.389 |
| AAATGGAC | 0.0432 |
| GTGACGCA | 0.103 |
| GCACGCAC | 0.0219 |
| ACGTACCA | 0.0604 |
| GACGTATA | 0.249 |
| CTCGTACA | 0.342 |
| CGTAGAAA | 0.318 |
| GTACACGA | 0.362 |
| GAAACTTC | 0.0521 |
| ACGCAGCG | -0.162 |
| AAATGACC | 0.215 |
| GGAAGGAC | 0.0147 |
| CGTACTAC | 0.274 |
| CTTCGTCC | 0.0852 |
| CGAGGTGA | 0.129 |
| AAATCGTG | 0.192 |
| AAATGAAA | 0.214 |
| GCGTGCAA | 0.0992 |

| Sequence | PBM E-score |
| --- | --- |
| CGACGATA | 0.373 |
| ATACGGAT | 0.297 |
| CGAGTTAG | 0.148 |
| CGCGGGAC | -0.172 |
| CAATGCCG | -0.0313 |
| ATGCACGC | -0.131 |
| GGTACAAA | 0.0902 |
| ACCGTTTG | 0.103 |
| GCGAGAAC | -0.095 |
| AATGATAC | 0.288 |
| CCGTCATC | 0.128 |
| AGCTACAA | -0.101 |
| GAGATCTA | -0.121 |
| CATATCAG | 0.0515 |
| GAACGACA | 0.296 |
| AGTGTAAA | -0.00367 |
| ACGACTAC | 0.329 |
| CGGACGAC | 0.343 |
| AATGTGCA | 0.0308 |
| AAGTGACT | 0.328 |
| CCTTCGTA | 0.292 |
| CGTCACGC | 0.145 |
| CCGACGAA | 0.205 |
| CGTTCAGA | 0.0456 |
| ACTGGCCG | -0.142 |

| Sequence | PBM E-score |
| --- | --- |
| ATACTTAG | -0.0263 |
| GCCTACGA | 0.239 |
| AGGGCTTC | 0.0312 |
| GAGAGTGC | -0.192 |
| ACATGACA | 0.256 |
| CGACTATA | 0.129 |
| TCATGTCA | 0.332 |
| ATGCACGA | 0.362 |
| TCATGGGA | -0.042 |
| ACCAGTGG | -0.261 |
| GGATATTA | 0.088 |
| ACAGGGGC | -0.194 |
| ACAACGCA | -0.00182 |
| ACGTAAAT | 0.113 |
| CTTCGTAA | 0.161 |
| ACGACAAG | 0.215 |
| TCCGTGAA | 0.238 |
| CATCAGAC | -0.02 |
| GTGCCATA | -0.14 |
| CGTTCGGC | 0.0205 |
| CAGCTTTC | -0.00915 |
| ACTGATAA | 0.126 |
| ACGAAACT | 0.336 |
| CGTACGAC | 0.417 |
| CGAGGATA | 0.0582 |

| Sequence | PBM E-score |
| --- | --- |
| GGCTCTCA | -0.224 |
| CTCTCACC | -0.0855 |
| CGGATGAA | 0.211 |
| ATGATGCG | 0.104 |
| CATGACAG | 0.0583 |
| CCACGATC | 0.335 |
| CGTCGTTA | 0.257 |
| GTGACGGA | 0.149 |
| AATTGACT | -0.00646 |
| GCACGATA | 0.355 |
| TAATGAAA | 0.12 |
| AGATCACA | 0.138 |
| GTACATAA | 0.324 |
| ATGAGAAG | 0.117 |
| ATCGCATC | 0.0782 |
| CCATTTAG | -0.118 |
| AAGCCCCC | -0.352 |
| ATACCCCA | 0.0583 |
| ATAGTGAT | 0.436 |
| CACCGTAA | 0.101 |
| AGACGAAA | 0.296 |
| ATCGTCGG | 0.218 |
| AATCGTGA | 0.175 |
| CTGGTAAA | -0.16 |
| ACGTGCAA | 0.21 |

| Sequence | PBM E-score |
| --- | --- |
| GACCTGGC | -0.0415 |
| AAGATCAC | 0.325 |
| GCGACAAA | 0.215 |
| ACGTTGGA | 0.142 |
| ACGACGAA | 0.373 |
| CCGCGAGA | -0.0337 |
| ATGATGTA | 0.272 |
| CCGCGACC | -0.0179 |
| GATCCTAA | 0.0497 |
| CGTACAGA | 0.308 |
| GAGAATAA | 0.034 |
| GCTCACGA | 0.125 |
| GAACAATC | 0.0605 |
| AGTCGTTC | 0.212 |
| CGATGGCG | -0.0766 |
| GCATACGC | -0.149 |
| ATGATACA | 0.202 |
| ACGCGGGC | -0.0155 |
| AATCATAT | 0.191 |
| CGTACAGC | -0.0515 |
| TAGTACGA | 0.287 |
| AAGTGATT | 0.347 |
